Compound activity: PubChem, National Center for Advancing Translational Sciences (NCATS)
FBPA Giardia inh: qHTS Assay for Inhibitors of Fructose-1,6-bisphosphate Aldolase from Giardia Lamblia; Potency, µM (titrated, usually from 59.6 µM), actives largely listed as inhibitors; A8B2U2; purified Giardia FBPA; 290,000 compounds, 0.71% hits; AID 2451, 2010; further: nearly all actives have a fitted effect of over 55% in size
Target sequence (A8B2U2 whole entry, looked up): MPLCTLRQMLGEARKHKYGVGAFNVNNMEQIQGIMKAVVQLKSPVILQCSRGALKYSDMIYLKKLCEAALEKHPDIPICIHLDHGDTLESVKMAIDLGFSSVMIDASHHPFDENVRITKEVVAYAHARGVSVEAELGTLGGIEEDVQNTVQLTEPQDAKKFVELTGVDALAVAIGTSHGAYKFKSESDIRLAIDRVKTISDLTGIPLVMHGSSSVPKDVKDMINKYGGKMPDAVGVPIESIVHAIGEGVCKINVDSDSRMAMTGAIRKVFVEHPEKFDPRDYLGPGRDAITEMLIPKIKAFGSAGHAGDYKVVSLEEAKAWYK
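Giardia FBPA (40 nM reagent) was preincubated 10 min at RT with compound (up to 57.5 uM final), then substrate plus GAPDH/TPI/NAD/arsenate coupling system with diaphorase/resazurin was added; resorufin fluorescence (525/598 nm) was read after 20 min.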
HCMV antiviral: qHTS Assay for inhibitors of the human cytomegalovirus (HCMV); HFF cells, HCMV-luciferase reporter, 72 h; active compounds read low; activity change, negative = inhibition, % at 57.5 µM; 410,000 compounds, 4.5% hits; in the data active means activity change below about -60%; inconclusive means no clear call, values can overlap the other calls; inactive means above about -39%
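Inhibition of viral replication was scored as loss of reporter luminescence in HFFs infected with HCMV-luciferase (MOI 1 PFU/cell) for 72 h; compounds tested at 2 doses, normalized to buffer and Salinomycin controls.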
Vaccinia mCherry: qHTS for Stage-Specific Inhibitors of Vaccinia Orthopoxvirus: mCherry Reporter Primary qHTS | AID 720579, 2013 | 310,000 compounds, 0.63% hits | Potency, µM (highest dose often 36.5 µM), hits mostly inhibitors | Vaccinia virus mCherry reporter infection, fluorescence; calls by dose curve; tested in A549 cells; further: nearly all actives have a fitted effect of over 35% in size
FMDV antiviral: High Throughput Screening for Foot and Mouth Disease Virus Antivirals; Potency, µM (top dose mostly 57.9 µM), usual class: inhibitors; 410,000 compounds, 1.2% hits; FMDV antiviral cell-based qHTS; AID 1159524, 2015; calls by dose curve; tested in HEK293T cells; further: read-out not given here; nearly all actives have a fitted effect of over 45% in size
VACV Venus inh: qHTS for Stage-Specific Inhibitors of Vaccinia Orthopoxvirus: Venus Reporter Primary qHTS; Vaccinia virus Venus reporter expression, fluorescence; Potency, µM (titrated, usually from 36.5 µM), usual class: inhibitors; 330,000 compounds, 0.46% hits; AID 720580, 2013; calls by dose curve; tested in A549 cells; further: nearly all actives have a fitted effect of over 30% in size
HCV inhibitor: qHTS Assay for Inhibitors of Hepatitis C Virus (HCV). Huh7.5.1 HCVcc-Cre infection, luciferase reporter, 44 h. Potency, µM (doses to about 41.8 µM), hits mostly inhibitors. 340,000 compounds, 3.4% hits
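Compounds are dispensed onto cells plated 4 h earlier at 1,000 per well, with HCVcc-Cre virus (about 0.5 moi) added next. Following 44 h of culture, luminescent signal is measured for 15 sec after 15 min with substrate at room temperature.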
A number is an active result; i = inactive; ? = inconclusive; nt = not tested or not shown; [ ] = another dose, or the depositor's remark. Hits are enriched below; roughly 7.5% of the tested compounds scored in any of these assays. Unless noted, the call rests on the fitted dose curve; in most records, active means well fitted curve in the direction sought with a large enough effect; inconclusive means small, poorly fitted or top-dose-only effect, or another doubt; inactive means no such curve, though single readings can be large; an effect the other way counts as inactive or inconclusive.

SMILES	FBPA Giardia inh	HCMV antiviral	Vaccinia mCherry	FMDV antiviral	VACV Venus inh	HCV inhibitor
Cc1cccc(N2CCN(C(=O)c3ccc(N4CCCC4=O)cc3)CC2C)c1 (stereo not given)	i	i	?	32µM	i	?
Cc1cccc(/C=C2/Sc3ccc(C(=O)N4CCOCC4)cc3NC2=O)c1	nt	-75	nt	i	nt	i
COc1ccccc1C(=O)NCC(=O)N/N=C/c1cc(Br)ccc1OCc1ccccc1	i	?	i	?	i	10µM
CCOCc1c(C(=O)Nc2ccc3nc(N4CCOCC4)sc3c2)oc2ccccc12	nt	i	i	20µM	i	?
O=C1c2ccccc2NC(c2ccco2)N1/N=C/c1ccco1 (stereo not given)	i	i	i	i	i	i
COc1ccc(/C=N/NC(=O)c2ccccc2OCc2ccccc2)c(OC)c1	i	?	i	i	i	13µM
c1ccc2c(N3CCNCC3)nsc2c1	i	-107.4	i	i	i	?
Cc1c(C(=O)NCc2ccccc2)oc2ccc(S(=O)(=O)N3CCC4(CC3)OCCO4)cc12	i	i	nt	?	nt	?
CCOC(=O)/C=C/S(=O)(=O)c1ccc(NC(C)=O)cc1	i	-99	nt	?	nt	?
c1coc(CNc2c3c(nc4ncnn24)CCCC3)c1	i	i	i	i	i	i
O=c1c(O)c(-c2ccc(O)c(O)c2)oc2c(O)c(O)cc(O)c12	7.1µM	nt	i	i	i	nt
Cc1cc(C)c(C)c(S(=O)(=O)N2CCN(c3ncnc4ccccc34)CC2)c1C	nt	?	nt	16µM	nt	2.5µM
CNC1(C)[C@H]2CC[C@H](C2)C1(C)C (stereo not given in full)	nt	i	i	i	i	i
CCCCN(C)C(=O)c1oc2ccc(S(=O)(=O)N3CCCCCC3)cc2c1C	i	?	i	35µM	i	nt
CN1C(=O)C(n2ccc3ccccc32)c2cccc(F)c21 (stereo not given)	nt	i	nt	nt	nt	nt
Oc1ccc(Cl)cc1CNn1cnnc1	i	i	i	i	i	i
COc1ccc(C(=O)Cc2cc(OC)c(OC)cc2C(=O)c2ccccc2F)cc1OC	i	i	i	i	i	10µM
C=C/C(=C/C(=O)C[C@H](C)C[C@@H](C)CC[C@H](O)[C@H](C)C(=O)C[C@@H](O)[C@H](C)[C@@H](C)OC(=O)C[C@@H](O)C1=C(C)C(=O)OC1=O)CC	i[12.9 µM]	nt	nt	nt	nt	nt
CCCc1cc(=O)[nH]c(SCC(=O)c2cc(C)n(-c3c(C)n(C)n(-c4ccccc4)c3=O)c2C)n1	i	i	i	i	i	i
CCCNC(=O)c1nnc2n1CCN(C(=O)c1ccc(F)c(F)c1)C2	nt	i	nt	nt	nt	nt
CCOC(=O)C1CCN(C(=O)CCCn2c(=O)c3cccn3c3cccnc32)CC1	i	?	i	i	i	i
CC1CCN(S(=O)(=O)c2ccc(C(=O)Nc3nnc(-c4ccco4)o3)cc2)CC1	i	i	?	i	?	?
CCN(CC)CCN1C(=O)/C(=C\c2ccc(Cl)c([N+](=O)[O-])c2)SC1=Nc1ccc(OC)cc1	i	-99	?	25µM	i	?
CCOc1ccc(CNc2ccc(N3CCN(Cc4ccccc4)CC3)cc2)cc1	i	i	?	i	i	10µM
Cc1nnsc1C(=O)NC1CCCc2c1cnn2-c1ccc(F)cc1F (stereo not given)	nt	-92	i	?	i	?
SMILES	FBPA Giardia inh	HCMV antiviral	Vaccinia mCherry	FMDV antiviral	VACV Venus inh	HCV inhibitor
CCOC(=O)C1=C(C)OC(=Cc2ccc(OC)cc2)C1=O	nt	i	i	i	i	nt
CCCn1c(N)c(N(CCOC)C(=O)/C=C/c2ccc(C(=O)OC)cc2)c(=O)[nH]c1=O	i	i	nt	i	nt	i
Cc1ccc(CCNC(=O)c2ccc(Cn3c(=O)c4cccn4c4cccnc43)cc2)cc1	nt	-60.0	?	i	?	nt
CCOC(=O)CN1C(=O)C(Sc2n[nH]c(-c3ccc(C)cc3)n2)CCc2ccccc21 (stereo not given)	i	?	?	28µM	i	?
COC(=O)c1c(C)oc2ccc(N(C(=O)c3ccncc3)S(=O)(=O)c3cc(C)c(C)cc3C)cc12	nt	-60	i[7.34 µM]	i	i[7.34 µM]	nt
Cc1nnc(C)c2c(C)n(-c3ccc(Br)cc3)c(C)c12	i	nt	nt	nt	nt	i
C#CCOc1ccccc1/C=N/NC(=O)c1ccccc1OCc1ccccc1	nt	?	nt	18µM	nt	?
CCOC(=O)CCCCCC(=O)Nc1ccc2c(c1)CC(=O)N([C@H](C)CO)C[C@H](C)[C@H](CN(C)S(=O)(=O)c1ccc(OC)cc1)O2	nt	i	i	i	i	i
Cc1ccc(C)c(CSCc2nc3ccccc3[nH]2)c1	i	-73	nt	?	nt	?
CN(Cc1ccccc1)c1ccc(-c2nc(-c3ccncc3)no2)cc1[N+](=O)[O-]	nt	i	?	i	i	nt
C[n+]1cc(-c2ccccc2)n2c1CCCCC2	nt	nt	nt	i	nt	i
CCc1ccc(CNCCc2ccccc2F)cc1	i	-72	i	i	?	i
COc1ccc(N2C(=O)/C(=C/c3ccc(N(C)C)o3)C(=O)NC2=S)cc1	i	i	nt	i	nt	i
Cc1ccc(-c2nn(CC(=O)NC3CCCCC3)c3c2cnc2ccccc23)cc1	nt	i	i	i	i	nt
CC(c1nnnn1C(C)(C)C)N(Cc1cccnc1)Cc1ccccc1Cl (stereo not given)	i	i	?	?	i	?
Cn1c(OCc2cccnc2)nc2c1c(=O)n(Cc1ccc(Cl)cc1)c(=O)n2C	nt	?	nt	?	nt	11µM
NCCc1ccc(O)c(O)c1	?	i	i	i	i	i
O=C1C=CC2=C3c4cc(O)c(O)cc4C[C@]3(O)COC2=C1	?	nt	i	i	i	nt
O=[N+]([O-])c1cc(-c2nc(-c3ccncc3)no2)ccc1Cl	i	-64.1	i	i	i	i
CCOC(=O)c1cccc(NS(=O)(=O)c2ccc(NC(C)=O)cc2)c1	i	-88	nt	i	nt	i
CCOC(=O)N1CCN(Cc2cc(=O)oc3ccc4ccccc4c23)CC1	i	i	nt	20µM	i	i
CSC1=N/C(=C\c2ccc(Cl)cc2)C(=O)N1N(C)C	i	i	i	i	i	i
CC(C)=CC(=O)Nc1ccccc1C(N)=O	i	-74	i	i	i	i
C[C@H](Nc1nc(Br)cnc1N)c1ccccc1	nt	i	nt	nt	nt	nt
CC1CCCCC12NC(=O)N(CC(=O)Nc1ccc3[nH]c(=O)[nH]c3c1)C2=O (stereo not given)	nt	i	i	i	i	i
COc1ccccc1-n1c(-c2ccccc2)c[n+]2c1CCc1ccccc1-2	i	-100	i	3.2µM	?	4µM
COc1ccc(-c2nn(-c3ccccc3)cc2CNC[C@H]2O[C@@H](n3cnc4c(=O)[nH]c(N)nc43)[C@H](O)[C@@H]2O)cc1	nt	i	i	i	i	nt
Fc1cccc(-c2cc3nc4c(c(N5CCC6(CC5)OCCO6)n3n2)CCCC4)c1	i	i	i	nt	i	13µM
Cc1cccc(NC(=O)CC2C(=O)NCCN2C(=O)Nc2ccc(Cl)cc2)c1 (stereo not given)	nt	i	nt	i	nt	i
